Active and inactive are the calls of the source. Rule for the calls: active = hit-call score of the fitted dose curve at least 0.9, where 1 is the maximum; inactive = score below 0.9.
Columns and labels:
Settings in all cases: mRNA level, 48 h; actives raise or lower the signal
[1] = read-out: Forkhead box O3 (FOXO3), FOXO3 (gene 2309); assay: LTEA_HepaRG_FOXO3: Life Technologies and Expression Analysis (LTEA) Assay for Forkhead box O3 (FOXO3) using HepaRG (AID 2283459)
Summary of the method: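 Differentiated human HepaRG cells, 48 h post-plating, exposed in duplicate for 48 h in serum-free induction medium; 8-point half-log series from 100 uM in 0.5% DMSO. FOXO3 mRNA by TaqMan qRT-PCR, normalized to ACTB/GAPDH/POLR2A; bidirectional fit versus DMSO.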

[2] = read-out: ABC Transporter (ABCB1), ABCB1 (gene 5243); assay: LTEA_HepaRG_ABCB1: Life Technologies and Expression Analysis (LTEA) Assay for ABC Transporter (ABCB1) using HepaRG (AID 2283460)
Summary of the method: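 HepaRG cells exposed in duplicate for 48 h in serum-free induction medium to eight half-log concentrations up to 100 uM in 0.5% DMSO. ABCB1 mRNA quantified by qRT-PCR, normalised to ACTB, GAPDH and POLR2A; fitted bidirectionally versus DMSO.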

[3] = read-out: growth arrest and DNA damage 45 (GADD45B), GADD45B (gene 4616); assay: LTEA_HepaRG_GADD45B: Life Technologies and Expression Analysis (LTEA) Assay for growth arrest and DNA damage 45 (GADD45B) using HepaRG (AID 2283461)
Summary of the method: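 Values are bidirectional concentration-response fits against 0.5% DMSO controls. Underlying data: qRT-PCR mRNA levels in human HepaRG liver cells treated 48 h in serum-free induction medium, eight concentrations topping at 100 uM.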

[4] = read-out: ABC Transporter (ABCC3), ABCC3 (gene 8714); assay: LTEA_HepaRG_ABCC3: Life Technologies and Expression Analysis (LTEA) Assay for ABC Transporter (ABCC3) using HepaRG (AID 2283462)
Summary of the method: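 Differentiated HepaRG liver cells receive test chemicals at eight concentrations (max 100 uM) for 48 h. Expression of ABCC3 is quantified by qRT-PCR against ACTB, GAPDH and POLR2A, and activity is fitted in both directions against the DMSO control.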

[5] = read-out: ABC Transporter (ABCB11), ABCB11 (gene 8647); assay: LTEA_HepaRG_ABCB11: Life Technologies and Expression Analysis (LTEA) Assay for ABC Transporter (ABCB11) using HepaRG (AID 2283463)
Summary of the method: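 Differentiated human HepaRG cells in serum-free induction medium, dosed in duplicate for 48 h. Eight-point half-log series from 100 uM in 0.5% DMSO; ABCB11 mRNA by qRT-PCR, normalized to ACTB, GAPDH, POLR2A, fitted bidirectionally versus DMSO.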

[6] = read-out: ABC Transporter (ABCC2), ABCC2 (gene 1244); assay: LTEA_HepaRG_ABCC2: Life Technologies and Expression Analysis (LTEA) Assay for ABC Transporter (ABCC2) using HepaRG (AID 2283464)
Summary of the method: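 Gene expression of ABCC2 was determined by qRT-PCR in HepaRG cells exposed 48 h to chemicals (highest 100 uM, half-log dilutions). Activity was fitted in both directions relative to 0.5% DMSO vehicle.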

[7] = read-out: Broad substrate specificity ATP-binding cassette transporter ABCG2 (Homo sapiens) (UniProt Q9UNQ0); assay: LTEA_HepaRG_ABCG2: Life Technologies and Expression Analysis (LTEA) Assay for ABC Transporter (ABCG2) using HepaRG (AID 2283465)
Summary of the method: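 Differentiated HepaRG cells were exposed for 48 h in serum-free induction medium to 8 half-log concentrations, top 100 uM, in 0.5% DMSO. ABCG2 mRNA was measured by qRT-PCR, normalized to ACTB, GAPDH and POLR2A, with bidirectional fitting versus DMSO.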

[8] = read-out: ATP-citrate lyase (ACLY), ACLY (gene 47); assay: LTEA_HepaRG_ACLY: Life Technologies and Expression Analysis (LTEA) Assay for ATP-citrate lyase (ACLY) using HepaRG (AID 2283466)
Summary of the method: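 Differentiated HepaRG cells exposed 48 h in serum-free induction medium to eight half-log concentrations up to 100 uM in 0.5% DMSO, duplicates. Transcript measured by Fluidigm TaqMan qRT-PCR, normalized to ACTB, GAPDH, POLR2A; bidirectional fit versus DMSO.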

[9] = read-out: Peroxisomal acyl-coenzyme A oxidase 1 (ACOX1) gene, ACOX1 (gene 51); assay: LTEA_HepaRG_ACOX1: Life Technologies and Expression Analysis (LTEA) Assay for Peroxisomal acyl-coenzyme A oxidase 1 (ACOX1) gene using HepaRG (AID 2283467)
Summary of the method: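 HepaRG cells, plated 48 h then switched to serum-free induction medium, were exposed in duplicate for 48 h to 8-point half-log concentrations up to 100 uM in 0.5% DMSO. ACOX1 mRNA was measured by qRT-PCR, normalized to ACTB/GAPDH/POLR2A, and fitted bidirectionally versus DMSO.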

[10] = read-out: Alkaline Phosphatase, Placental (ALPP) gene, ALPP (gene 250); assay: LTEA_HepaRG_ALPP: Life Technologies and Expression Analysis (LTEA) Assay for Alkaline Phosphatase, Placental (ALPP) gene using HepaRG (AID 2283468)
Summary of the method: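 Expression of ALPP was quantified by qRT-PCR against three housekeeping genes in human HepaRG cultures treated for 48 h with an eight-point concentration series up to 100 uM. Activity in either direction was fitted relative to 0.5% DMSO.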

[11] = read-out: Bcl-2 (BAD) gene, BAD (gene 572); assay: LTEA_HepaRG_BAD: Life Technologies and Expression Analysis (LTEA) Assay for Bcl-2 (BAD) gene using HepaRG (AID 2283469)
Summary of the method: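 Differentiated HepaRG cells were exposed in duplicate in 0.5% DMSO for 48 h to eight-point half-log concentrations up to 100 uM. BAD mRNA was measured by Fluidigm TaqMan qRT-PCR, normalized to ACTB, GAPDH and POLR2A, and fitted bidirectionally against DMSO.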

[12] = read-out: Bcl-2 (BAX) gene, BAX (gene 581); assay: LTEA_HepaRG_BAX: Life Technologies and Expression Analysis (LTEA) Assay for Bcl-2 (BAX) gene using HepaRG (AID 2283470)
Summary of the method: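 Differentiated HepaRG cells exposed 48 h in serum-free induction medium, eight half-log concentrations from 100 uM, in duplicate, 0.5% DMSO vehicle. BAX mRNA by TaqMan qRT-PCR, normalised to ACTB, GAPDH and POLR2A.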

[13] = read-out: adenosine kinase (ADK) gene, ADK (gene 132); assay: LTEA_HepaRG_ADK: Life Technologies and Expression Analysis (LTEA) Assay for adenosine kinase (ADK) gene using HepaRG (AID 2283471)
Summary of the method: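 Following 48 h exposure of HepaRG cells in 0.5% DMSO (top concentration 100 uM, duplicate wells), ADK mRNA induction or suppression was measured by qRT-PCR, normalised to ACTB/GAPDH/POLR2A, and fitted bidirectionally relative to vehicle.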

[14] = read-out: Alpha-fetoprotein (AFP) gene, AFP (gene 174); assay: LTEA_HepaRG_AFP: Life Technologies and Expression Analysis (LTEA) Assay for Alpha-fetoprotein (AFP) gene using HepaRG (AID 2283472)
Summary of the method: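 Differentiated human HepaRG cells exposed 48 h in serum-free induction medium, 8-point half-log series from 100 uM in 0.5% DMSO, duplicate. AFP mRNA by qRT-PCR, normalized to ACTB, GAPDH, POLR2A; bidirectional fit vs DMSO.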

[15] = read-out: Apolipoprotein A-V (APOA5) gene, APOA5 (gene 116519); assay: LTEA_HepaRG_APOA5: Life Technologies and Expression Analysis (LTEA) Assay for Apolipoprotein A-V (APOA5) gene using HepaRG (AID 2283474)
Summary of the method: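 Human liver HepaRG cells are treated 48 h with test chemicals (100 uM top, half-log dilutions, 0.5% DMSO). APOA5 mRNA induction or loss is measured by qRT-PCR relative to vehicle.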

[16] = read-out: Bcl-2 (BID) gene, BID (gene 637); assay: LTEA_HepaRG_BID: Life Technologies and Expression Analysis (LTEA) Assay for Bcl-2 (BID) gene using HepaRG (AID 2283476)
Summary of the method: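 Gene expression by qRT-PCR in HepaRG cells after 48 h exposure, duplicate wells, eight half-log concentrations topping at 100 uM in 0.5% DMSO. Normalized to ACTB, GAPDH, POLR2A; bidirectional fitting relative to DMSO.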

BCL2L11 (gene 10018) = assay: LTEA_HepaRG_BCL2L11: Life Technologies and Expression Analysis (LTEA) Assay for Bcl-2 (BCL2L11) gene using HepaRG (AID 2283473)
Summary of the method: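 Cells were plated, cultured 48 h, switched to serum-free induction medium, then dosed in duplicate for 48 h at eight half-log concentrations up to 100 uM. Lysates underwent RNA isolation and TaqMan qRT-PCR; gain or loss versus DMSO was fitted.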

[17] = read-out: growth arrest and DNA damage 45 (GADD45A), GADD45A (gene 1647); assay: LTEA_HepaRG_GADD45A: Life Technologies and Expression Analysis (LTEA) Assay for growth arrest and DNA damage 45 (GADD45A) using HepaRG (AID 2283458)
Summary of the method: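 Differentiated HepaRG cells exposed 48 h in serum-free induction medium to 8 concentrations, top 100 uM in half-log steps, 0.5% DMSO. GADD45A mRNA quantified by qRT-PCR, normalized to ACTB, GAPDH and POLR2A; bidirectional fit versus DMSO.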

[18] = read-out: Apoptosis regulator Bcl-2 (Homo sapiens) (UniProt P10415); assay: LTEA_HepaRG_BCL2: Life Technologies and Expression Analysis (LTEA) Assay for Bcl-2 gene using HepaRG (AID 2283475)
Summary of the method: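 Differentiated human HepaRG cells in serum-free induction medium exposed 48 h, in duplicate, to 8-point half-log series from 100 uM in 0.5% DMSO. BCL2 mRNA by qRT-PCR (TaqMan/Fluidigm), normalized to ACTB, GAPDH, POLR2A; bidirectional fit against DMSO.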

Measured: AC50

Chain of Broad substrate specificity ATP-binding cassette transporter ABCG2 (Homo sapiens) (Q9UNQ0 whole entry, looked up): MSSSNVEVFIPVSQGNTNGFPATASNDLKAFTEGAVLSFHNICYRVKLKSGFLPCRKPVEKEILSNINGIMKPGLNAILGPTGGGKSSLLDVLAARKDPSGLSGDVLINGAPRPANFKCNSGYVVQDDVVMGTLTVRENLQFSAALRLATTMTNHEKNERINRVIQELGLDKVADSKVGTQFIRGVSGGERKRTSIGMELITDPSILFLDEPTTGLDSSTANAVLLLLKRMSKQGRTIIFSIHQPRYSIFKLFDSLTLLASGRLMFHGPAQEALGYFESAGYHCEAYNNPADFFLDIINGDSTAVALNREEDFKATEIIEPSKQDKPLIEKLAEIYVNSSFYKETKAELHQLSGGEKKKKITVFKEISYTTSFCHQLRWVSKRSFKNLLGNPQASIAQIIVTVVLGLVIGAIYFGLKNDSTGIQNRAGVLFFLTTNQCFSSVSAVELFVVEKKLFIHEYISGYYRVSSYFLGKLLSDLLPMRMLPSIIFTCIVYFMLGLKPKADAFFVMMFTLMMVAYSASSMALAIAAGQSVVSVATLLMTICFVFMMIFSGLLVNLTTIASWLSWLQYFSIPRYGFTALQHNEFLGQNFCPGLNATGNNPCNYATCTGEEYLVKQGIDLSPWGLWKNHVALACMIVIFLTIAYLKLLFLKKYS
Chain of Apoptosis regulator Bcl-2 (Homo sapiens) (P10415 whole entry, looked up): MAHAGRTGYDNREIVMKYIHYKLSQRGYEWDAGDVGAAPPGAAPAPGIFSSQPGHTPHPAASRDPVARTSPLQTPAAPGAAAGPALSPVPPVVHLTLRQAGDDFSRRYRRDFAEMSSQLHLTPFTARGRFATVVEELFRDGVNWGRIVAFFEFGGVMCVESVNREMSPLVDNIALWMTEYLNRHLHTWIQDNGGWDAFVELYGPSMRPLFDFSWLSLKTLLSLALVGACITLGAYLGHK

COC(=O)c1ccccc1O
not listed: BCL2L11 (gene 10018) | [17] | [18]
inactive: all other assays above

C=CC(=C)CCC=C(C)C
not listed: [9] | [17] | [18]
inactive: all other assays above

Nc1ccc(Nc2ccccc2)cc1
active: [3] 63.2 µM | [5] 69.2 µM | [10] 50 µM | [11] 11.9 µM | [14] 75.9 µM
not listed: [2] | [4]
inactive: all other assays above

On1ccccc1=S
not listed: [2] | [11] | [18]
inactive: all other assays above

CCCN(C1CCN(C(=O)C2CCNCC2)CC1)[C@@H]1CCc2ccc(OC)cc2C1
inactive: [3] | [8] | [11] | [12] | [13] | BCL2L11 (gene 10018) | [16]
active: [1] 27.6 µM | [2] 15.2 µM | [4] 42.9 µM | [5] 70 µM | [6] 76 µM | [7] 35.5 µM | [10] 50 µM | [14] 76.2 µM | [15] 77.4 µM

O=C(NS(=O)(=O)/C=C/c1ccccc1)c1ccc(F)cc1Cl
active: [5] 50 µM | [6] 4.56 µM | [14] 18.9 µM
not listed: [2] | [4] | [11]
inactive: all other assays above

O=C1CCCCCN1
not listed: [2] | [9] | [11]
inactive: all other assays above

Cn1c(=O)cc(Oc2ccc(F)cc2F)c2cnc(NCC(C)(C)O)nc21
active: [5] 12.7 µM | [10] 20.7 µM
not listed: [2] | [11] | [18]
inactive: all other assays above

Reference: PubChem BioAssay (EPA / NIEHS)
